Test results published in PubChem BioAssay (EPA / NIEHS).
“And” between values parts separate entries of the source, which are not always exact repeats. Identical values can stand only once. Results filed as inconclusive are left out. Some structures have more than one record in an assay (separate samples or runs), and their calls can disagree. The source made the active and inactive calls. The calls were made as follows, unless noted: active = hit-call score of the fitted dose curve at least 0.9, where 1 is the maximum; inactive = score below 0.9.

Experiments:
[1] = target: Oxysterols receptor LXR-alpha (Homo sapiens) (UniProt Q13133); experiment: ATG_LXRa_TRANS: Attagene TRANS-FACTORIAL HepG2 Assay for human Liver X Receptor alpha (LXRa) (AID 2282980; active = hit-call score of the fitted dose curve at least 0.9, where 1 is the maximum); conditions: HepG2 Attagene TRANS reporter, LXRa transactivation
Sequence of Oxysterols receptor LXR-alpha (Homo sapiens) (Q13133 whole entry, looked up, the tested form may be a part): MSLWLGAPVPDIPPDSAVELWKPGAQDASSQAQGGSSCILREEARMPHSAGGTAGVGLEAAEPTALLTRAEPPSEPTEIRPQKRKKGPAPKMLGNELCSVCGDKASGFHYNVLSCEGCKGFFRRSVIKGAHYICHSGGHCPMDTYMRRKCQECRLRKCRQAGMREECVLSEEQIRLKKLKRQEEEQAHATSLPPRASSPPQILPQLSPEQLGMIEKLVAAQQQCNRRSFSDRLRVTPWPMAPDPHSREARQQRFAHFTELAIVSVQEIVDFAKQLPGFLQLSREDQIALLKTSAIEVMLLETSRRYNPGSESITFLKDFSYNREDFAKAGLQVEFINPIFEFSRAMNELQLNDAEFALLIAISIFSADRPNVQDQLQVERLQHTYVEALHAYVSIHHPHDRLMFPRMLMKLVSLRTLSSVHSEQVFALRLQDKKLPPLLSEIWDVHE
Summary of the method: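 Read-out: reporter transcript levels by RT-PCR plus capillary electrophoresis, fluorescence intensity. Transiently transfected HepG2, exogenous NR-GAL4 chimera, GAL4-UAS reporters; 24 h compound exposure. Activity = increase over DMSO negative control.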

[2] = ATG_M_06_TRANS: Attagene TRANS-FACTORIAL HepG2 Assay for M06 Transcription Factor (Internal Marker) (AID 2282983; active = hit-call score of the fitted dose curve at least 0.9, where 1 is the maximum); conditions: HepG2 Attagene TRANS M06 internal marker reporter
Summary of the method: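 Read-out: fluorescent reporter cDNA fragments resolved by capillary electrophoresis after RT-PCR and HpaI cut. Source cells were HepG2 carrying transfected multi-reporter GAL4 constructs, dosed 24 h. Increase over DMSO control analysed.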

[3] = target: Transcriptional activator Myb (Homo sapiens) (UniProt P10242); experiment: ATG_Myb_CIS: Attagene CIS-FACTORIAL HepG2 Assay for human Myeloblastosis (Myb) Proto-Oncogene Transcription Factor (AID 2282986); conditions: HepG2 Attagene CIS-FACTORIAL Myb reporter transcription; actives raise or lower the signal
Sequence of Transcriptional activator Myb (Homo sapiens) (P10242 whole entry, looked up): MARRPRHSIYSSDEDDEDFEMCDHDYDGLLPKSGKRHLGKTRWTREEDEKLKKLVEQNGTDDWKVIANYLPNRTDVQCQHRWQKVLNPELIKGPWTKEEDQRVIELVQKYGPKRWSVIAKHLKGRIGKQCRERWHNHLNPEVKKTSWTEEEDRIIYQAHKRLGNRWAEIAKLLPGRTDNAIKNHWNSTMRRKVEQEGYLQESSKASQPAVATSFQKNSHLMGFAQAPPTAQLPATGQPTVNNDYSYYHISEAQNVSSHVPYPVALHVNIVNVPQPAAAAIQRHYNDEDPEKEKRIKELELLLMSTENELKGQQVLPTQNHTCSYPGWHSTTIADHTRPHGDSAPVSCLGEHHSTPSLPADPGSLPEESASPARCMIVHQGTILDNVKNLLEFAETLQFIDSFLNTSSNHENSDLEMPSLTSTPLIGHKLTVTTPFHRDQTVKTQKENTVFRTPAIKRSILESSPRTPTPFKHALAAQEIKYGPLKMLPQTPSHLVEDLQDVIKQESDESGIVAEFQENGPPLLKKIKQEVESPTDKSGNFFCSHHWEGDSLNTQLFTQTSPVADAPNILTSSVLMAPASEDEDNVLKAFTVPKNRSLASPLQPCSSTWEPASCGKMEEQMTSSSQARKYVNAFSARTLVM
Summary of the method: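 Fluorescence signals from capillary electrophoresis of RT-PCR-amplified reporter cDNA give the read-out. Cells: HepG2 transfected with multiple cis-regulated reporter units. Exposure lasts 24 hours; DMSO defines baseline for gain or loss of signal.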

[4] = target: Nuclear respiratory factor 1 (Homo sapiens) (UniProt Q16656); experiment: ATG_NRF1_CIS: Attagene CIS-FACTORIAL HepG2 Assay for human Nuclear Respiratory Factor 1 (NRF1) Orphan Gene (AID 2282987); conditions: HepG2 NRF1 cis-element reporter, Attagene multiplex; actives raise or lower the signal
Sequence of Nuclear respiratory factor 1 (Homo sapiens) (Q16656 whole entry, looked up): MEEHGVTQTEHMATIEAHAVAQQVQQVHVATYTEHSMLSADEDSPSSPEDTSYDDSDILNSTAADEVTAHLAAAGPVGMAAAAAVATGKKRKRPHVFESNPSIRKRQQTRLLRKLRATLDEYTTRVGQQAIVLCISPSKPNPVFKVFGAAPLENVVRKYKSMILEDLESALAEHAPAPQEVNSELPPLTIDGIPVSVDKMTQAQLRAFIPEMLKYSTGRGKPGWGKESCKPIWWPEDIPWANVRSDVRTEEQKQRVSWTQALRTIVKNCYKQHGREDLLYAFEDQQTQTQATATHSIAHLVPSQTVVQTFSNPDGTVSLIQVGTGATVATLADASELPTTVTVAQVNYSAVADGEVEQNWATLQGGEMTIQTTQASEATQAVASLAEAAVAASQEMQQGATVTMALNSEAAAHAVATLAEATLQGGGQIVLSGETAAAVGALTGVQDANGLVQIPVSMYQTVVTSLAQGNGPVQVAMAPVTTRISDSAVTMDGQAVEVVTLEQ
Summary of the method: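 Transcriptional reporter readout, one component of a 52-endpoint multiplexed HepG2 panel. Exposure 24 h; mRNA detected via RT-PCR and fluorescent capillary electrophoresis; fitting in both directions against DMSO.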

[5] = ATG_NFI_CIS: Attagene CIS-FACTORIAL HepG2 Assay for human Nuclear Factor I (NFI) (AID 2282989); conditions: HepG2 cis-regulatory reporter, NFI response element transcription; actives raise or lower the signal
Summary of the method: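 Reporter transcription driven by endogenous transcription factors in HepG2 cells; 24 h treatment. Quantitation by labelled RT-PCR fragments on capillary electrophoresis, gain- or loss-of-signal relative to DMSO.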

[6] = ATG_NF_kB_CIS: Attagene CIS-FACTORIAL HepG2 Assay for human Nuclear Factor Kappa B (NF-kB) (AID 2282991); conditions: HepG2 Attagene cis-factorial NF-kB reporter mRNA; actives raise or lower the signal
Summary of the method: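 HepG2, transient multi-reporter transfection, cis promoter elements (endogenous TFs). 24 h exposure. Total RNA → RT → PCR → 6-FAM label → HpaI → CE. Gain/loss vs DMSO.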

[7] = ATG_NRF2_ARE_CIS: Attagene CIS-FACTORIAL HepG2 Assay for human Nuclear Factor Erythroid 2 Related Factor 2 (NFR2) response to Antioxidant Response Elements (ARE) (AID 2282992); conditions: HepG2 Attagene ARE/NRF2 reporter, transcription factor activity; actives raise or lower the signal;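 as to AC50: reporter mRNA level measured by RT-PCR and capillary electrophoresis fluorescence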
Summary of the method: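 Using transiently transfected HepG2 cells exposed for 24 h, reporter mRNA levels were determined by RT-PCR with fluorescent primer extension and capillary electrophoresis, analysed for gain or loss of signal against DMSO.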

[8] = ATG_Oct_MLP_CIS: Attagene CIS-FACTORIAL HepG2 Assay for human Octamer-Binding Transcription Factor (Oct) (AID 2282993); conditions: HepG2 Attagene cis-factorial Oct reporter, mRNA; actives raise or lower the signal
Summary of the method: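 Transfected HepG2 cells, 24 h treatment. Reporter mRNA quantified by RT-PCR–capillary electrophoresis; bidirectional fitting against DMSO.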

[9] = target: Cellular tumor antigen p53 (Homo sapiens) (UniProt P04637); experiment: ATG_p53_CIS: Attagene CIS-FACTORIAL HepG2 Assay for human p53 Transcription Factor (AID 2282994); conditions: HepG2 p53 cis-element reporter, Attagene mRNA; actives raise or lower the signal
Sequence of Cellular tumor antigen p53 (Homo sapiens) (P04637 whole entry, looked up, the tested form may be a part): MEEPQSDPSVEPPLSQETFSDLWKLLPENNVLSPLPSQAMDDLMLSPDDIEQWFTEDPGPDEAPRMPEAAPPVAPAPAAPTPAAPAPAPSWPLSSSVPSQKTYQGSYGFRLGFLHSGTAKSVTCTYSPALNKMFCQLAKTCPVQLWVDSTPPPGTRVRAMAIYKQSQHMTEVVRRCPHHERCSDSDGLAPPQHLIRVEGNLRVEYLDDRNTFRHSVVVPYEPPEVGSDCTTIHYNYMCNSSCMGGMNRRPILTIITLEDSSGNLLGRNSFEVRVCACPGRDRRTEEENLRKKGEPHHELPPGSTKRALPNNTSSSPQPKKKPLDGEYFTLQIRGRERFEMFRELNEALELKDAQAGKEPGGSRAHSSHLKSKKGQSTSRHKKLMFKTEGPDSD
Summary of the method: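 In HepG2 cells, reporter transcription units under cis-regulatory promoters were transiently introduced. Following 24 h treatment, RNA was processed to labelled, digested cDNA fragments read by capillary electrophoresis; fitting was bidirectional versus DMSO.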

[10] = target: Oxysterols receptor LXR-beta (Homo sapiens) (UniProt P55055); experiment: ATG_LXRb_TRANS: Attagene TRANS-FACTORIAL HepG2 Assay for human Liver X Receptor beta (LXRb) (AID 2282981; active = hit-call score of the fitted dose curve at least 0.9, where 1 is the maximum); conditions: HepG2 Attagene TRANS GAL4-LXRb reporter, mRNA
Sequence of Oxysterols receptor LXR-beta (Homo sapiens) (P55055 whole entry, looked up, the tested form may be a part): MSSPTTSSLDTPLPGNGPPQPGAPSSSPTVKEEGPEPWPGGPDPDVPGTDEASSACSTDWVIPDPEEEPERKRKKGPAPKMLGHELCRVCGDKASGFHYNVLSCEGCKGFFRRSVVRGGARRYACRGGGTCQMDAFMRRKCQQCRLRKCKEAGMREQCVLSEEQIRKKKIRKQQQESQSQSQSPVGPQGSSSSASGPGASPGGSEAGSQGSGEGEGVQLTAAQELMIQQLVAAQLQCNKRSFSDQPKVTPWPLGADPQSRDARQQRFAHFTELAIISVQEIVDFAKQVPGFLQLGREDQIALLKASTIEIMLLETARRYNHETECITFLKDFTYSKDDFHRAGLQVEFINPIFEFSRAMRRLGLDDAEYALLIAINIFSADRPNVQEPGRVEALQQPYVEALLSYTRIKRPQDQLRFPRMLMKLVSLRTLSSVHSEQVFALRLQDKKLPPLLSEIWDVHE
Summary of the method: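 Readout: fluorescent reporter mRNA fragments resolved by capillary electrophoresis after RT-PCR. System: transiently transfected human HepG2, exogenous LXRb-Gal4 chimera driving GAL4-UAS reporter, 24 h dosing. Activity fitted upward against DMSO baseline.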

[11] = target: Hepatocyte nuclear factor 4-alpha (Homo sapiens) (UniProt P41235); experiment: ATG_HNF4a_TRANS: Attagene TRANS-FACTORIAL HepG2 Assay for human Hepatocyte Nuclear Factor 4 alpha (HNF4a) (AID 2282982; active = hit-call score of the fitted dose curve at least 0.9, where 1 is the maximum); conditions: HepG2 HNF4a transactivation reporter, mRNA readout
Sequence of Hepatocyte nuclear factor 4-alpha (Homo sapiens) (P41235 whole entry, looked up): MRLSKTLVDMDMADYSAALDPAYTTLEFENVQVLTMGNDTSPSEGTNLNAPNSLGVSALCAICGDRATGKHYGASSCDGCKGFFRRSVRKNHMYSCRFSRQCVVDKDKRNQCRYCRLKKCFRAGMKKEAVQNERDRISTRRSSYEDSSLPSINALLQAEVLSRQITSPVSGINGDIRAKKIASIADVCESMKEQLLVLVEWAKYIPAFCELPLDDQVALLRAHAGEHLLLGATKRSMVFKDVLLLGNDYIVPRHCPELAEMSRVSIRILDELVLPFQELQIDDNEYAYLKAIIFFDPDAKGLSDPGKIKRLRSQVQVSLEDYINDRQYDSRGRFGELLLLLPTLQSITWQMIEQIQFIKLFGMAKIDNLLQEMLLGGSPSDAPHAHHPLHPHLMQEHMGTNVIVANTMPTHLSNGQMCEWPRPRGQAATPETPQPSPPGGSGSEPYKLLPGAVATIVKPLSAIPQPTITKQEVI
Summary of the method: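 Transient MRTU transfection of HepG2, 24 h dosing. Readout: reporter mRNA via RT-PCR + capillary electrophoresis, fluorescence; activity fit upward relative to DMSO control.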

[12] = ATG_M_32_TRANS: Attagene TRANS-FACTORIAL HepG2 Assay for M32 Transcription Factor (Internal Marker) (AID 2282984; active = hit-call score of the fitted dose curve at least 0.9, where 1 is the maximum;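 also: transcript level of a background control reporter unit measured by RT-PCR and capillary electrophoresis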); conditions: HepG2 Attagene TRANS M32 internal marker reporter
Summary of the method: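 Read-out: fluorescent reporter cDNA fragments resolved by capillary electrophoresis after RT-PCR of total RNA. Transfected HepG2 cells were exposed to chemical for 24 h. Activity scored in the positive direction relative to DMSO.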

[13] = target: Myc proto-oncogene protein (Homo sapiens) (UniProt P01106); experiment: ATG_Myc_CIS: Attagene CIS-FACTORIAL HepG2 Assay for human Myelocytomatosis (Myc) Proto-Oncogene Transcription Factor (AID 2282990); conditions: HepG2, Attagene cis-reporter transcription factor activity; actives raise or lower the signal
Sequence of Myc proto-oncogene protein (Homo sapiens) (P01106 whole entry, looked up, the tested form may be a part): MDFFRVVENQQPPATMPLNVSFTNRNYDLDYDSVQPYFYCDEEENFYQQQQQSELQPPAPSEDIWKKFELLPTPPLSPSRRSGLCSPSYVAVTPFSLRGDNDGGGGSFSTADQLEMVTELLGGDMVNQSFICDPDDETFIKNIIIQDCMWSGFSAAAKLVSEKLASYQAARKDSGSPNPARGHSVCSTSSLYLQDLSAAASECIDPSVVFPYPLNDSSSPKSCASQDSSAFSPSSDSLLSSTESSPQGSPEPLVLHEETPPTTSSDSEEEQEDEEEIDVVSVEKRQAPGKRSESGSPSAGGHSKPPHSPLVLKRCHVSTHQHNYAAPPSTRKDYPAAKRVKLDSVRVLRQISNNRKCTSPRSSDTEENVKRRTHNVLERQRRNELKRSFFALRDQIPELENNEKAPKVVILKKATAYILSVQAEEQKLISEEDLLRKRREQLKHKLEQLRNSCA
Summary of the method: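 Read-out: fluorescent reporter mRNA fragments resolved by capillary electrophoresis after RT-PCR. Human HepG2 liver cells carried transfected cis-element reporter units and were dosed for 24 h. Gain or loss of signal fitted relative to DMSO baseline.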

[14] = BSK_3C_TissueFactor: BioMAP Diversity Plus: 3C Assay for Tissue Factor Biomarker Activity (AID 2282997); conditions: BioMAP 3C HUVEC, tissue factor biomarker readout; actives raise or lower the signal
Summary of the method: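 HUVEC, 3C system, 24 h post-dose; Tissue Factor by ELISA; bidirectional fit vs DMSO baseline.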

[15] = BSK_3C_uPAR: BioMAP Diversity Plus: 3C Assay for Urokinase-type plasminogen activator receptor (uPAR) Biomarker Activity (AID 2282998); conditions: BioMAP 3C HUVEC, uPAR biomarker ELISA; actives raise or lower the signal
Summary of the method: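 Readout: ELISA for surface uPAR. System: human umbilical vein endothelial primary cells, 24 h after chemical exposure. Analysis: bidirectional fit, DMSO baseline.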

[16] = BSK_3C_VCAM1: BioMAP Diversity Plus: 3C Assay for Vascular cell adhesion molecule 1 (VCAM1) Biomarker Activity (AID 2282999); conditions: BioMAP 3C HUVEC, VCAM1 ELISA, cytokine-stimulated; actives raise or lower the signal
Summary of the method: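 HUVEC primary cells, 24 h compound exposure; VCAM-1 by ELISA; gain/loss of signal fitted bidirectionally vs DMSO baseline.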

[17] = BSK_4H_Eotaxin3: BioMAP Diversity Plus: 4H Assay for Eotaxin 3 Biomarker Activity (AID 2283000); conditions: primary human endothelial cells (HUVEC); actives raise or lower the signal
Summary of the method: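 Readout is Eotaxin-3 (CCL26) level by ELISA in primary human umbilical vein endothelial cells harvested 24 h after chemical exposure; activity fitted in both directions against DMSO control.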

[18] = target: Nuclear receptor subfamily 4 group A member 2 (Homo sapiens) (UniProt P43354); experiment: ATG_NURR1_TRANS: Attagene TRANS-FACTORIAL HepG2 Assay for human Nuclear Receptor Related Protein 1 (NURR1) (AID 2282985; active = hit-call score of the fitted dose curve at least 0.9, where 1 is the maximum); conditions: HepG2 Attagene TRANS reporter, mRNA readout
Sequence of Nuclear receptor subfamily 4 group A member 2 (Homo sapiens) (P43354 whole entry, looked up, the tested form may be a part): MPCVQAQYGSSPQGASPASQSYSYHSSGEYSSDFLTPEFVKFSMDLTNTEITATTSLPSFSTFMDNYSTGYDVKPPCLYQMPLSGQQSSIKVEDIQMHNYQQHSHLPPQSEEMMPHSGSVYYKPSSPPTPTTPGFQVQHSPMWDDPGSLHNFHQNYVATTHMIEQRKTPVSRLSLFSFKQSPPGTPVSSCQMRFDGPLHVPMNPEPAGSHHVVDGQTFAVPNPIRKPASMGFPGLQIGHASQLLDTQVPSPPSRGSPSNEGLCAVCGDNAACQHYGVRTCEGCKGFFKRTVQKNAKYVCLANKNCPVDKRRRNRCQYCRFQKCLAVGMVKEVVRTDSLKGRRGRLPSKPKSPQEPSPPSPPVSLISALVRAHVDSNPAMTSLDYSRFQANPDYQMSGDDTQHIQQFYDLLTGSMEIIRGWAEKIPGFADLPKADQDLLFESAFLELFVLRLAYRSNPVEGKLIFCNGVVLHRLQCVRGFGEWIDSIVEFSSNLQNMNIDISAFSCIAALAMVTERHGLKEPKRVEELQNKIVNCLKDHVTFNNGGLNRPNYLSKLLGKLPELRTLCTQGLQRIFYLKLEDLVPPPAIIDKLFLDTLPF
Summary of the method: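 Read-out: reporter mRNA induction by RT-PCR plus capillary electrophoresis with fluorescence detection, after 24 h dosing of transfected HepG2 cells. Exogenous NR-Gal4 chimera activity drives GAL4-UAS reporter; activity fitted upward versus DMSO.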

Measured: AC50

ON=C1CCCCC1
inactive: [1] | [2] | [3] | [4] | [5] | [6] | [7] | [8] | [9]

O=CN1CCOCC1
not listed: [1] | [18]
inactive: all other assays above

C=CC(=O)OCCC#N
inactive: [10] | [11] | [2] | [18] | [5] | [13]
active: [6] 50.9 µM | [7] 25.9 µM | [8] 44.1 µM | [9] 164 µM

CCCCCCOC(=O)C(C)C
not listed: [1] | [12] | [14] | [15] | [16] | [17] | [18]
inactive: all other assays above

CCCCC(CC)C(=O)OC(C)C (stereo unspecified)
not listed: [1] | [11] | [14] | [15] | [16] | [17]
inactive: all other assays above

Cc1ncc([N+](=O)[O-])n1CCO
inactive: [1] | [11] | [2] | [4] | [5] | [7] | [8] | [9]

C=C(C)C1CC=C(C)C(=O)C1 (stereo unspecified)
inactive: [10] | [11] | [2] | [4] | [5] | [13] | [6] | [7] | [8]

CN(C)c1ccncc1
inactive: [1] | [11] | [3] | [4] | [5] | [13] | [6] | [7] | [8]

CCCCCCCCCCCC(=O)OCC(O)CO (stereo unspecified)
inactive: [10] | [2] | [12] | [3] | [4] | [5] | [13] | [8]
active: [18] 132 µM | [6] 100 µM | [7] 100 µM

CCCCCCCC(=O)OCCCCCC
not listed: [4] | [10] | [14] | [15] | [16] | [17]
inactive: all other assays above

Nc1c(Cl)cc(Cl)cc1[N+](=O)[O-]
active: [7] 41.5 µM
not listed: [10] | [14] | [15] | [16] | [17] | [18]
inactive: all other assays above

CC(C)c1ccccc1O
inactive: [1] | [2] | [4] | [5] | [13] | [6] | [7] | [8] | [9]

COC(CC(C)CCCC(C)(C)O)OC (stereo unspecified)
inactive: [1] | [11] | [3] | [4] | [5] | [13] | [6] | [7] | [8] | [9]

COC(=O)c1ccc(C)cc1C1=NC(C)(C(C)C)C(=O)N1 (stereo unspecified) (tested in a mixture with another compound)
inactive: [1] | [18] | [3] | [4] | [5] | [13] | [6] | [7] | [8] | [9]

CC1(C)CCC[C@]2(C)[C@H]3CCO[C@]3(C)CC[C@@H]12
active: [7] 155 µM | [14] 32 µM and 30.7 µM | [15] 32.9 µM | [17] 33.2 µM and 35 µM
inactive: [1] | [2] | [12] | [3] | [4] | [5] | [13] | [6] | [8] | [15] | [16]

CCC1CCCCC1
inactive: [1] | [3] | [4] | [5] | [13] | [6] | [7] | [8] | [9]

O=C(O)CCCCCCCCCCCC(=O)O
inactive: [1] | [3] | [4] | [5] | [13] | [7] | [8] | [9]

O=C1OC(=O)c2c(Br)c(Br)c(Br)c(Br)c21
active: [7] 100 µM
inactive: [10] | [2] | [12] | [18] | [3] | [4] | [5] | [13] | [6]

CC(=O)OCCCc1ccccc1
inactive: [10]
